# Source: PubChem BioAssay
# Where “and” joins values, the source holds several entries; their conditions need not be identical. Equal values may be shown once. Calls of active or inactive are those of the source.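 Rule for the calls, unless noted: active = at least 20% inhibition of 6-phosphogluconate dehydrogenase activity; inactive = the rest.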
# Assays:
# [1] = molecular target: 6-phosphogluconate dehydrogenase, decarboxylating (Homo sapiens) (UniProt P52209); assay: 6PGD enzyme inhibitors, primary screen, biochemical, human, recombinant enzyme, NADPH absorbance (AID 1159550); conditions: recombinant 6PGD, NADPH absorbance 341 nm; at 10 µM; stronger effect = higher value
# [2] = liver-stage malaria parasite growth inhibition, primary screen, cell-based, HepG2, luciferase luminescence, HepG2 viability (AID 624349; in the data active = parasite load remaining mostly below about 12%, no sharp cut-off; inactive = mostly above about 10%;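 note: 100% = mean of DMSO negative control wells on the same plate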); conditions: P. berghei liver stage in HepG2, luciferase luminescence, concentration not given here; parasite load remaining: stronger effect = lower value; viability: measured here: HepG2 viability without parasites
# [3] = stimulators of nuclear beta-catenin in C2C12, primary screen, imaging, WNT3A-conditioned medium, mouse C2C12, NPC library (AID 1117326; in the data active = nuclear beta-catenin stimulation mostly above about 4.2%, no sharp cut-off; inactive = mostly below about 10%); conditions: stronger effect = higher value
# [4] = stimulators of insulin release from INS-1E, primary screen, cell-based, 5 mM glucose, NPC library (AID 1117329;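 active = compound raises insulin release from rat beta cells at 5 mM glucose, no numeric limit stated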); conditions: rat INS-1E insulin secretion, at 10 µM, stronger effect = higher value
# [5] = glucagon-like peptide 1 release enhancers, primary assay, NCI-H716 cell line, NPC library (AID 1117341;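 active = compound raises GLP1 secretion from the human gut endocrine cells, with no numeric limit stated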); conditions: NCI-H716 cells, at 10 µM, stronger effect = higher value
# [6] = differential killing of epithelial or mesenchymal cells, primary screen, imaging, PC-3E GFP, TEM4-18 mCherry, co-culture (AID 1345086;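 active = compounds killing one labelled cell type while sparing the other, by normalised counts and ratio limits, not self-fluorescent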;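 for all read-outs here: cells exposed to compound for 72 h before imaging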;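 for red/green cell ratio (normalised): normalised mesenchymal count divided by normalised epithelial count so high means epithelial killing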); conditions: imaging cell counts, at 1 µM; for red/green cell ratio (normalised): actives lie on both sides
# [7] = sensitizers of A549 cells to miR-34 induction, primary screen, imaging, A549 dox-inducible miR-34, nuclei and caspase counts (AID 1347080;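 active = compounds whose cell count with miR-34 switched on is under 0.7 times the count with it off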); conditions: A549 miR-34 inducible, Hoechst nuclei count, 48 h
# [8] = growth inhibition of GSK3B-pretreated HCT116 cells – cell-based, CellTiter-Glo, 0.2 to 20 µM (AID 1117336;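 active = compounds lowering colon cancer cell viability after pretreatment blocking the GSK3B kinase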); conditions: HCT116 viability after GSK3B inhibitor, at 20 µM, stronger effect = higher value
# [9] = inhibition of endothelial tube formation, primary screen, imaging, VEGF stimulated, CD31 staining, tube area, NPC library (AID 1117340;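 active = compound that reduces growth-factor-driven endothelial tube area in a mixed cell culture, no cutoff stated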); conditions: VEGF-stimulated ADSC/ECFC co-culture, at 10 µM, stronger effect = higher value
# [10] = HCT116 colon cancer cell growth inhibition, primary screen, CellTiter-Glo luminescence, NPC library (AID 1117342;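 active = compounds that lower survival of HCT116 colon cancer cells in the luminescence readout, no numeric limit stated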); conditions: at 20 µM (top of the series)
# [11] = CellTiter-Glo luminescent readout of SW480 viability loss, NPC library primary (AID 1117343;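 active = compounds that lower viability of the colon cancer cells in the luminescence readout, with no numeric limit stated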); conditions: CellTiter-Glo luminescence; at 20 µM (top of the series)
# [12] = decreased DLD-1 cellular survival, CellTiter-Glo luminescent readout, NPC compound collection, primary HTS (AID 1117346;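 active = compounds that lower survival of DLD-1 colon cancer cells in the luminescence readout, no cutoff given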); conditions: DLD-1 viability, CellTiter-Glo luminescence; at 20 µM (top of the series)
# [13] = system: Hepatitis C virus NS3 helicase; assay: HCV NS3 helicase inhibitors, primary screen, biochemical, fluorescence polarization, LOPAC1280 library (AID 687035; in the data active = inhibition above about 37%); conditions: Purified HCV NS3 helicase, Cy5-dT15 ssDNA binding fluorescence polarization; stronger effect = higher value; concentration not given here
# [14] = Cy5 fluorescence quenching or enhancement artefacts, artefact control for HCV NS3 helicase inhibitor project, biochemical, LOPAC1280 (AID 687037; call rule not given here); conditions: Cy5-DNA-NS3h complex fluorescence interference counterscreen
# [15] = system: Aerobactin synthetase IucA (Klebsiella pneumoniae, hypervirulent); assay: IucA enzyme inhibition, biochemical, LOPAC library, absorbance readout (AID 1346212; call rule not given here;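 note: 100% = no compound wells and 0% = no enzyme wells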); conditions: IucA enzyme assay, absorbance (OD) readout; stronger effect = lower value;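 tested at 8 µM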
# [16] = viability rescue of complex I mutant cybrids, primary screen, cell-based, galactose medium, ATP luminescence (AID 1645843;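 active = z-score of at least 1.8 in each of two replicates, scored against plate mean and spread of sample wells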;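 note: positive z means more ATP and so rescue of galactose-driven cybrid death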); conditions: complex I mutant cybrid cells, 72 h, stronger effect = higher value
# [17] = molecular target: NAD(+) hydrolase SARM1 (Homo sapiens) (UniProt Q6SZW1); assay: SARM1 TIR NADase inhibitors, cell lysate, NAD-Glo luminescence (AID 1508614;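 active = compound whose remaining NAD level is above about 45 nM, limit read from the data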;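 note: higher remaining NAD means stronger inhibition of SARM1 NADase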); conditions: SAM-TIR HEK293T lysate NADase, at 1 µM, stronger effect = higher value
# [18] = measured here: epithelial PC-3E GFP cell survival
# [19] = measured here: mesenchymal TEM4-18 mCherry cell survival
# [20] = measured here: relative caspase fold change +Dox/-Dox
# [21] = measured here: total cells with miR-34 induction, stronger effect = lower value
# [22] = measured here: total cells without miR-34 induction
# Sequence of 6-phosphogluconate dehydrogenase, decarboxylating (Homo sapiens) (P52209 whole entry, looked up): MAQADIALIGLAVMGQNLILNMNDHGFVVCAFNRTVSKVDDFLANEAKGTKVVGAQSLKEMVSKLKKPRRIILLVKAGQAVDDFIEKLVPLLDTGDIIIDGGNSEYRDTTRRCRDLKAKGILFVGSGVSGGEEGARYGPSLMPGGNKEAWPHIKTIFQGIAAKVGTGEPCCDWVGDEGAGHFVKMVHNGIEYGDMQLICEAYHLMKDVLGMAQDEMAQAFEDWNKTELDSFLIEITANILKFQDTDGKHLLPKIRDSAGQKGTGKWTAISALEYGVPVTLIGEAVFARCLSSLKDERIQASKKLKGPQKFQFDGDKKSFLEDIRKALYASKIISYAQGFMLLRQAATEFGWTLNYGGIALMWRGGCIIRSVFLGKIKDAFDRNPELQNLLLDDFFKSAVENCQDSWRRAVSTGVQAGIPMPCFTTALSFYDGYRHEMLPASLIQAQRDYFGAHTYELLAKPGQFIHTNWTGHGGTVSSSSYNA
# Sequence of NAD(+) hydrolase SARM1 (Homo sapiens) (Q6SZW1 whole entry, looked up): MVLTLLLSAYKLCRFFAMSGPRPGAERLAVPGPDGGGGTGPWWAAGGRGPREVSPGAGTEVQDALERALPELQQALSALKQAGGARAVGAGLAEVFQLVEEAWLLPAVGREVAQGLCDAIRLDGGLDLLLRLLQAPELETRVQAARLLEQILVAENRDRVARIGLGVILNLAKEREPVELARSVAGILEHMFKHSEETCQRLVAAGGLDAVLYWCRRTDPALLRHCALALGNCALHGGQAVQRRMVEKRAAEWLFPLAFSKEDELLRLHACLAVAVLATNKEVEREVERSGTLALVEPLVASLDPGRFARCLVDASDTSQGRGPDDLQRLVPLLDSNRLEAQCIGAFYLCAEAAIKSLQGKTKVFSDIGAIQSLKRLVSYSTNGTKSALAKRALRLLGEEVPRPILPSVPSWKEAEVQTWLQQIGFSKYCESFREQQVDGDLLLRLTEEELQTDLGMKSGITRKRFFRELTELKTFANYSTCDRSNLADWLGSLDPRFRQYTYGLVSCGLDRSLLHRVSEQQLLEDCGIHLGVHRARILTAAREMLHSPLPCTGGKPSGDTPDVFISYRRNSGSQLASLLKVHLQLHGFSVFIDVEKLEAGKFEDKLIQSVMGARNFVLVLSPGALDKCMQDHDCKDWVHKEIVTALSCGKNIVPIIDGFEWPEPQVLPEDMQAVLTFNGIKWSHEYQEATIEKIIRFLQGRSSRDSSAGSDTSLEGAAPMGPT
structure (smiles),measurement,setting,value
CC(=O)O[C@H]1CC[C@]2(C)C3CC[C@]4(C)[C@@H](C5=CC(=O)OC5)[C@@H](OC(C)=O)C[C@]4(O)C3CC[C@@H]2C1 (stereo not given in full),inhibition,[1],0.446% (inactive)
COP(=S)(OC)Oc1ccc(Sc2ccc(OP(=S)(OC)OC)cc2)cc1,parasite load remaining,[2],25% (inactive)
same,viability,[2],137%
same,nuclear beta-catenin stimulation,[3]; at 10 µM,5.7% (inactive)
same,nuclear beta-catenin stimulation,"[3]; stimulation, at 2 µM",-0.8%
same,insulin secretion stimulation,[4],0.05% (inactive)
same,GLP1 secretion stimulation,[5],-8.7% (inactive)
same,inhibition,[1],-4.06% (inactive)
same,red/green cell ratio (normalised),[6],0.91 (inactive)
same,normalised cell number,[6]; [18],1.08
same,normalised cell number,[6]; [19],0.98
same,fold change,[7]; stronger effect = lower value,0.838 (inactive)
same,fold change,[7]; [20],1.68
same,cell count,[7]; [21],9320
same,cell count,[7]; [22],11100
C=C(C)C(=O)/C(=C/C(=O)O)OC,inhibition,[1],12.8% (inactive)
O=C1CC2OCC=C3CN4CCC56c7ccccc7N1C5C2C3CC46 (stereo not given),inhibition,[1],-2.71% (inactive)
O=C(CC[N+](=O)[O-])OC[C@H]1O[C@@H](O)[C@H](OC(=O)CC[N+](=O)[O-])[C@@H](OC(=O)CC[N+](=O)[O-])[C@@H]1OC(=O)CC[N+](=O)[O-],inhibition,[1],0.279% (inactive)
c1cc2c(cc1[C@H]1OC[C@@H]3[C@H]1CO[C@H]3c1ccc3c(c1)OCO3)OCO2,inhibition,[1],-14.7% (inactive)
ClC1=C(Cl)C2(Cl)C3C(Cl)C=CC3C1(Cl)C2(Cl)Cl (stereo not given),inhibition,[1],0.441% (inactive)
COc1cccc2c1C(=O)c1c(O)c3c(c(O)c1C2=O)C[C@@](O)(C(=O)CO)CC3OC1CC(N2CCOC(OC)C2)C(O)C(C)O1 (stereo not given in full),nuclear beta-catenin stimulation,[3]; at 10 µM,13.6% (active)
same,nuclear beta-catenin stimulation,"[3]; stimulation, at 2 µM",47.6%
same,insulin secretion stimulation,[4],1.1% (inactive)
same,GLP1 secretion stimulation,[5],7.5% (inactive)
CC(C)(C)c1ccc(O)cc1,insulin secretion stimulation,[4],0% (inactive)
same,viability decrease,[8],-1.5% (inactive)
same,tube area decrease,[9],-21.2% (inactive)
same,GLP1 secretion stimulation,[5],3.8% (inactive)
same,inhibition of viability,[10],7.9% (inactive)
same,viability decrease (inhibition),[11],15.7% (inactive)
same,viability decrease (inhibition),[12],4.65% (inactive)
COc1ccc2c(c1OC)C(=O)O[C@H]2[C@@H]1c2cc3c(cc2CCN1C)OCO3,inhibition,[13],-3% (inactive)
same,fluorescence ratio (interference),[14],1 (inactive)
same,nuclear beta-catenin stimulation,[3]; at 10 µM,-0.8% (inactive)
same,nuclear beta-catenin stimulation,"[3]; stimulation, at 2 µM",7.9%
same,viability decrease,[8],19.2% (inactive)
same,inhibition of viability,[10],19.8% (inactive)
same,viability decrease (inhibition),[11],3.5% (inactive)
same,viability decrease (inhibition),[12],-6.5% (inactive)
same,inhibition,[1],-1.62% (inactive)
same,remaining activity,[15],110% (inactive)
same,fold change,[7]; stronger effect = lower value,0.977 (inactive)
same,fold change,[7]; [20],1.1
same,cell count,[7]; [21],10700
same,cell count,[7]; [22],10900
same,z-score,[16],0.055 (inactive)
COC(=O)C(Cl)C(=O)OC,nuclear beta-catenin stimulation,[3]; at 10 µM,0.3% (inactive)
same,nuclear beta-catenin stimulation,"[3]; stimulation, at 2 µM",6.8%
same,viability decrease,[8],51.9% (active)
same,inhibition of viability,[10],37.3% (inactive)
same,viability decrease (inhibition),[11],-7.9% (inactive)
same,viability decrease (inhibition),[12],3.4% (inactive)
CC(=O)O[C@H]1CC[C@@]2(C)[C@@H](CC[C@@H]3[C@@H]2CC[C@]2(C)C(=O)CC[C@@H]32)C1,inhibition,[1],0.969% (inactive)
NCC(CC(=O)O)c1ccc(Cl)s1 (stereo not given),inhibition,[1],-3.23% (inactive)
CN(C)C(=S)SSC(=S)N(C)C,parasite load remaining,[2],69.7% (inactive) and -0.72% (inactive)
same,viability,[2],84.1% and 106%
same,nuclear beta-catenin stimulation,[3]; at 10 µM,68.4% (active)
same,nuclear beta-catenin stimulation,"[3]; stimulation, at 2 µM",48.7%
same,viability decrease,[8],65% (active)
same,tube area decrease,[9],39.3% (inactive)
same,inhibition of viability,[10],16.3% (inactive)
same,viability decrease (inhibition),[11],62.7% (active)
same,viability decrease (inhibition),[12],59.7% (active)
same,inhibition,[1],-10.3% (inactive)
same,red/green cell ratio (normalised),[6],1.29 (inactive)
same,normalised cell number,[6]; [18],0.66
same,normalised cell number,[6]; [19],0.85
same,fold change,[7]; stronger effect = lower value,0.701 (inactive)
same,fold change,[7]; [20],4.9
same,cell count,[7]; [21],7410
same,cell count,[7]; [22],10600
same,remaining NAD,[17],48 nM (active)
CO[C@H]1[C@H](O)[C@H](O[C@H]2CC[C@@]3(C=O)[C@H](CC[C@@H]4[C@@H]3CC[C@]3(C)[C@@H](C5=CC(=O)OC5)CC[C@]43O)C2)O[C@@H](C)[C@@H]1O,inhibition,[1],-22% (inactive)
Fc1cc(Br)ccc1CBr,nuclear beta-catenin stimulation,[3]; at 10 µM,-0.7% (inactive)
same,nuclear beta-catenin stimulation,"[3]; stimulation, at 2 µM",13%
same,viability decrease,[8],3.1% (inactive)
same,tube area decrease,[9],-4.2% (inactive)
same,inhibition of viability,[10],-1.5% (inactive)
same,viability decrease (inhibition),[11],5.9% (inactive)
same,viability decrease (inhibition),[12],9.1% (inactive)
